Records with an inconclusive call do not appear. Entries that show only a call come without a potency. Activity calls are given as the source filed them. Calls follow the shape of the full dose curve.
The molecules below were run against Acetylcholinesterase (Homo sapiens) (UniProt P22303) (assay: Acetylcholinesterase (AChE) small molecule antagonists: colormetric cell-based qHTS assay (AID 1347395; also: nearly all actives have a fitted effect of over 30% in size)). Conditions: SH-SY5Y cells AChE activity, colorimetric (Ellman); series mostly up to 115 µM.
Acetylcholinesterase (Homo sapiens), sequence (P22303 whole entry, looked up): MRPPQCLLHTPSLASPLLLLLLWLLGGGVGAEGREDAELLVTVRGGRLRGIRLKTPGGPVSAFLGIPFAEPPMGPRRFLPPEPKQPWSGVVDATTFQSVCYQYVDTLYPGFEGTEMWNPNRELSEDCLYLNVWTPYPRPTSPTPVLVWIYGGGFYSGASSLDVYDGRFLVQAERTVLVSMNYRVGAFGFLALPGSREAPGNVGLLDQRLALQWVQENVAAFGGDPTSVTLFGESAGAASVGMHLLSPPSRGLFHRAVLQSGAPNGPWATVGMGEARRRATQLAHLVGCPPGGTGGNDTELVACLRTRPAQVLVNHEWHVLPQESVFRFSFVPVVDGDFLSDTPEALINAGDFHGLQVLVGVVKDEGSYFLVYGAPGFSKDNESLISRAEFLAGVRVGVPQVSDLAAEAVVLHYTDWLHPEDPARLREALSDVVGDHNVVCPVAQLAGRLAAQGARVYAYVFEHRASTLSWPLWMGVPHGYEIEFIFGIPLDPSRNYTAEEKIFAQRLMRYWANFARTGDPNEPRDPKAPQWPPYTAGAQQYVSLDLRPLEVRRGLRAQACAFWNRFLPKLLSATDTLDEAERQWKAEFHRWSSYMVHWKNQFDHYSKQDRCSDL
How it was run: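 Colorimetric read-out: DTNB detects thiocholine released when cellular AChE in SH-SY5Y cells hydrolyses acetylthiocholine. Cells attached overnight, received compound for 30 min at 37 C, then substrate mix for 90 min at 37 C.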
With `Cn1cc(S(C)=O)c(=O)c2ccc(F)cc21` (stereo not drawn) the Potency was “inactive”.
`CCCCCC1=CCCC1=O` was tested, and the Potency was “inactive”.
With `NC(N)=NCCN1CCCCCCC1` the activity, negative = inhibition was 6.69% [at 0.435 µM] (inactive).
For `CCCCCCCCCCCC(=O)N(C)CC(=O)O`, the Potency was “inactive”.
`COC(C)(C)OC` was tested, and the Potency was “inactive”.
With `NC(=O)c1cn(Cc2c(F)cccc2F)nn1` the Potency was “inactive”.
For `COc1cc2c(cc1N)oc1ccccc12`, the Potency was “inactive”.
`CC(O)COc1ccccc1` (stereo not drawn) was tested, and the Potency was “inactive”.
`CS(=O)(=O)c1ccc([C@@H](O)[C@@H](CO)NC(=O)C(Cl)Cl)cc1` was tested, and the Potency was “inactive”.
With `CCCc1ccccc1O` the Potency was “inactive”.
`Cc1c(C(N)=O)cc([N+](=O)[O-])cc1[N+](=O)[O-]` was tested, and the Potency was “inactive”.
`Cc1ccc2c(Cl)cc(Cl)c(O)c2n1` was tested, and the Potency was “inactive”.
For `CCOC(=O)CN1CCCC1=O`, the Potency was “inactive”.
`Cc1ccc(N=Nc2c(O)c(C(=O)O)cc3ccccc23)c(S(=O)(=O)O)c1` was tested, and the Potency was “inactive”.
In the case of `Cc1cc(C)cc(O)c1`, the Potency is reported as “inactive”.
In the case of `CC1=CC[C@@H]2C[C@H]1C2(C)C`, the activity, negative = inhibition is reported as 7.66% [at 23.6 µM] (inactive).
With `CC(CCO)CC(C)(C)C` (stereo not drawn) the Potency was “inactive”.
For `COc1cc(S(=O)(=O)Nc2ccccc2)c(OC)cc1N`, the Potency was “inactive”.
With `O=C(NCCN1CCOCC1)c1ccc(Cl)cc1` the Potency was “inactive”.
For `Cc1cc2nc(N)sc2cc1C`, the Potency was “inactive”.
In the case of `O=C[O][Al]([O]C=O)[O]C=O`, the Potency is reported as “inactive”.
With `COc1cccc(OC)c1O` the Potency was “inactive”.
In the case of `CC(=O)/C=C/C1C(C)=CCCC1(C)C` (stereo not drawn), the Potency is reported as “inactive”.
With `Cc1cc(O)c(C(C)(C)C)cc1Sc1cc(C(C)(C)C)c(O)cc1C` the Potency was “inactive”.
For `O=[N+]([O-])c1ccc2c(c1)Cc1ccccc1-2`, the Potency was “inactive”.
With `CC(=O)Nc1c(I)cc(I)c(C(=O)O)c1I` the Potency was “inactive”.
In the case of `C[C@]12CC[C@@H]3c4ccc(O)cc4CC[C@H]3[C@@H]1C[C@@H](O)[C@@H]2O`, the Potency is reported as “inactive”.
In the case of `CCCCCCCCS(=O)(=O)O`, the Potency is reported as “inactive”.
With `COC(=O)/C=C(\C)CCC=C(C)C` the Potency was “inactive”.
With `CC(=O)Oc1ccc(C2(c3ccc(OC(C)=O)cc3)C(=O)Nc3ccccc32)cc1` the Potency was “inactive”.
For `CNC(=O)Nc1ccc(Cl)c(Cl)c1`, the Potency was “inactive”.
For `C=CC(=O)CCCCC`, the Potency was “inactive”.
`COc1ccc([C@@H]2CC(=O)c3c(O)cc(O[C@@H]4O[C@H](CO[C@@H]5O[C@@H](C)[C@H](O)[C@@H](O)[C@H]5O)[C@@H](O)[C@H](O)[C@H]4O)cc3O2)cc1OC` was tested, and the Potency was “inactive”.
For `CC1=CC(=O)c2ccccc2C1=O`, the Potency was “inactive”.
`CCCCN(CCCC)CCCCCCN(CCCC)CCCC` was tested, and the Potency was “inactive”.
For `CCCCCCCCSCCO`, the Potency was “inactive”.
With `Cc1c(Cn2ccnc2)c2ccccc2n1CCC(=O)O` the Potency was “inactive”.
For `Cc1ncsc1CCO`, the Potency was “inactive”.
With `CCC(C(=O)O)c1ccc(N2Cc3ccccc3C2=O)cc1` (stereo not drawn) the Potency was “inactive”.

These molecules were tested against Acetylcholinesterase (Homo sapiens) (UniProt P22303) (assay: Acetylcholinesterase (AChE) small molecule antagonists: enzyme-based qHTS assay (AID 1347397; also: nearly all actives have a fitted effect of over 55% in size; also: potency is read from the fitted curve at half-maximal effect)). Conditions: Potency: AChE enzyme activity inhibition; outcome: AChE enzyme activity inhibition; series mostly up to 115 µM.
How it was run: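 Recombinant human AChE (50 mU/mL) preincubated with compound 30 min at room temperature; acetylthiocholine plus DTNB then added, and thiocholine formation read colorimetrically after 10 min at room temperature. DMSO served as vehicle control.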
For `Cn1cc(S(C)=O)c(=O)c2ccc(F)cc21` (stereo not drawn), the Potency was “inactive”.
With `CCCCCC1=CCCC1=O` the Potency was “inactive”.
`NC(N)=NCCN1CCCCCCC1` was tested, and the activity change, negative = inhibition was 0% [at 0.435 µM] (inactive).
`CCCCCCCCCCCC(=O)N(C)CC(=O)O` was tested, and the Potency was “inactive”.
With `COC(C)(C)OC` the Potency was “inactive”.
With `NC(=O)c1cn(Cc2c(F)cccc2F)nn1` the Potency was “inactive”.
In the case of `COc1cc2c(cc1N)oc1ccccc12`, the Potency is reported as “inactive”.
With `CC(O)COc1ccccc1` (stereo not drawn) the Potency was “inactive”.
For `CS(=O)(=O)c1ccc([C@@H](O)[C@@H](CO)NC(=O)C(Cl)Cl)cc1`, the Potency was “inactive”.
`CCCc1ccccc1O` was tested, and the Potency was “inactive”.
In the case of `Cc1c(C(N)=O)cc([N+](=O)[O-])cc1[N+](=O)[O-]`, the Potency is reported as “inactive”.
For `Cc1ccc2c(Cl)cc(Cl)c(O)c2n1`, the Potency was “inactive”.
For `CCOC(=O)CN1CCCC1=O`, the Potency was “inactive”.
For `Cc1ccc(N=Nc2c(O)c(C(=O)O)cc3ccccc23)c(S(=O)(=O)O)c1`, the Potency was “inactive”.
In the case of `Cc1cc(C)cc(O)c1`, the Potency is reported as “inactive”.
With `CC1=CC[C@@H]2C[C@H]1C2(C)C` the activity change, negative = inhibition was 0.56% [at 23.6 µM] (inactive).
In the case of `CC(CCO)CC(C)(C)C` (stereo not drawn), the Potency is reported as “inactive”.
With `COc1cc(S(=O)(=O)Nc2ccccc2)c(OC)cc1N` the Potency was “inactive”.
In the case of `O=C(NCCN1CCOCC1)c1ccc(Cl)cc1`, the Potency is reported as “inactive”.
For `Cc1cc2nc(N)sc2cc1C`, the Potency was “inactive”.
With `O=C[O][Al]([O]C=O)[O]C=O` the Potency was “inactive”.
With `COc1cccc(OC)c1O` the Potency was “inactive”.
`CC(=O)/C=C/C1C(C)=CCCC1(C)C` (stereo not drawn) was tested, and the Potency was “inactive”.
`Cc1cc(O)c(C(C)(C)C)cc1Sc1cc(C(C)(C)C)c(O)cc1C` was tested, and the Potency was 28.2 µM (active).
With `O=[N+]([O-])c1ccc2c(c1)Cc1ccccc1-2` the Potency was “inactive”.
In the case of `CC(=O)Nc1c(I)cc(I)c(C(=O)O)c1I`, the Potency is reported as “inactive”.
With `C[C@]12CC[C@@H]3c4ccc(O)cc4CC[C@H]3[C@@H]1C[C@@H](O)[C@@H]2O` the Potency was “inactive”.
In the case of `CCCCCCCCS(=O)(=O)O`, the Potency is reported as “inactive”.
For `COC(=O)/C=C(\C)CCC=C(C)C`, the Potency was “inactive”.
For `CC(=O)Oc1ccc(C2(c3ccc(OC(C)=O)cc3)C(=O)Nc3ccccc32)cc1`, the Potency was “inactive”.
For `CNC(=O)Nc1ccc(Cl)c(Cl)c1`, the Potency was “inactive”.
With `C=CC(=O)CCCCC` the Potency was “inactive”.
For `COc1ccc([C@@H]2CC(=O)c3c(O)cc(O[C@@H]4O[C@H](CO[C@@H]5O[C@@H](C)[C@H](O)[C@@H](O)[C@H]5O)[C@@H](O)[C@H](O)[C@H]4O)cc3O2)cc1OC`, the Potency was “inactive”.
For `CC1=CC(=O)c2ccccc2C1=O`, the Potency was “inactive”.
With `CCCCN(CCCC)CCCCCCN(CCCC)CCCC` the Potency was “inactive”.
With `CCCCCCCCSCCO` the Potency was “inactive”.
In the case of `Cc1c(Cn2ccnc2)c2ccccc2n1CCC(=O)O`, the Potency is reported as “inactive”.
In the case of `Cc1ncsc1CCO`, the Potency is reported as “inactive”.
With `CCC(C(=O)O)c1ccc(N2Cc3ccccc3C2=O)cc1` (stereo not drawn) the Potency was “inactive”.

From PubChem BioAssay (Tox21)
